Laboratory results from PubChem BioAssay (Tox21).
Results filed as inconclusive are left out. Active and inactive are the calls of the source. The call rests on the fitted dose curve; in most records, active means well fitted curve in the direction sought with a large enough effect in the repeat runs; inconclusive means weak or mixed curves; inactive means no such curve, though single readings can be large; an effect the other way counts as inactive or inconclusive.

Legend:
[1] = qHTS RealTime-Glo MT Cell Viability Assay in HepG2 cells - 24 hour (AID 1224867); details: RealTime-Glo luminescence; series mostly up to 76.8 µM; further: nearly all actives have a fitted effect of over 50% in size
Procedure, shortened: (§1)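 Cell number in HepG2 cultures estimated from NanoLuc luminescence generated by metabolic reduction of a prosubstrate by living cells. The homogeneous, nonlytic format allowed repeated reads at 0, 8, 16, 24, 32 and 40 h of compound exposure.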

[2] = A CellTox Green Cytotoxicity Assay to monitor cytotoxicity in HEK293 cells - 0 hour (AID 1224869); details: CellTox Green fluorescence; series mostly up to 76.8 µM; further: nearly all actives have a fitted effect of over 50% in size
Procedure, shortened: (§2)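 Dead-cell fluorescence measured kinetically: asymmetric cyanine dye, HEK293, 600 cells/well, 5 h settle, 23 nL cpd/DMSO, 37 C, reads 0–40 h every 8 h.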

[3] = A CellTox Green Cytotoxicity Assay to monitor cytotoxicity in HEK293 cells - 40 hour (AID 1224871); details: CellTox Green fluorescence; series mostly up to 76.8 µM; further: nearly all actives have a fitted effect of over 45% in size
Procedure, shortened: as §2

[4] = qHTS RealTime-Glo MT Cell Viability Assay in HEK293 cells - 16 hour (AID 1224872); details: RealTime-Glo luminescence; series mostly up to 76.8 µM; further: top concentration of the series differs between compounds; nearly all actives have a fitted effect of over 50% in size
Procedure, shortened: (§3)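 Homogeneous bioluminescent viability format in HEK293 cells (600 cells/well). Following 5 h at 37 C/5% CO2, 23 nL compound was pintooled; the signal was measured repeatedly during 40 h incubation.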

[5] = qHTS RealTime-Glo MT Cell Viability Assay in HepG2 cells - 8 hour (AID 1224873); details: RealTime-Glo luminescence; series mostly up to 76.8 µM; further: nearly all actives have a fitted effect of over 55% in size
Procedure, shortened: (§4)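 Real-time viability: cells seeded at 600 per well together with NanoLuc and cell-permeant prosubstrate, compounds added after 5 h incubation. Luminescence tracked at 0, 8, 16, 24, 32 and 40 h of exposure.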

[6] = qHTS RealTime-Glo MT Cell Viability Assay in HEK293 cells - 40 hour (AID 1224874); details: RealTime-Glo luminescence; max response: stronger effect = lower value; further: nearly all actives have a fitted effect of over 50% in size
Procedure, shortened: (§5)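 600 HEK293 cells per well, dispensed already mixed with RealTime-Glo MT reagents. Compound dosing came 5 h later. The same wells were read for luminescence at 0, 8, 16, 24, 32 and 40 h of exposure at 37 C.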

[7] = A CellTox Green Cytotoxicity Assay to monitor cytotoxicity in HEK293 cells - 24 hour (AID 1224875); details: CellTox Green fluorescence; series mostly up to 76.8 µM; further: nearly all actives have a fitted effect of over 45% in size
Procedure, shortened: as §2

[8] = A CellTox Green Cytotoxicity Assay to monitor cytotoxicity in HepG2 cells - 16 hour (AID 1224876); details: CellTox Green fluorescence; series mostly up to 76.8 µM; further: nearly all actives have a fitted effect of over 45% in size
Procedure, shortened: (§6)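 First, HepG2 cells (600/well) mixed with reagent were plated; second, after 5 h at 37 C they received compounds via pintool; third, fluorescence was measured at 0 h through 40 h at 8 h intervals.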

[9] = qHTS RealTime-Glo MT Cell Viability Assay in HepG2 cells - 32 hour (AID 1224877); details: RealTime-Glo luminescence; series mostly up to 76.8 µM; further: nearly all actives have a fitted effect of over 55% in size
Procedure, shortened: as §1

[10] = A CellTox Green Cytotoxicity Assay to monitor cytotoxicity in HepG2 cells - 24 hour (AID 1224878); details: CellTox Green fluorescence; series mostly up to 76.8 µM; further: nearly all actives have a fitted effect of over 45% in size
Procedure, shortened: as §6

[11] = A CellTox Green Cytotoxicity Assay to monitor cytotoxicity in HepG2 cells - 40 hour (AID 1224879); details: CellTox Green fluorescence; series mostly up to 76.8 µM; further: nearly all actives have a fitted effect of over 40% in size
Procedure, shortened: as §6

[12] = qHTS RealTime-Glo MT Cell Viability Assay in HEK293 cells - 0 hour (AID 1224880); details: RealTime-Glo luminescence; series mostly up to 76.8 µM
Procedure, shortened: as §5

[13] = A CellTox Green Cytotoxicity Assay to monitor cytotoxicity in HEK293 cells - 32 hour (AID 1224881); details: CellTox Green fluorescence; series mostly up to 76.8 µM; further: nearly all actives have a fitted effect of over 40% in size
Procedure, shortened: as §2

[14] = A CellTox Green Cytotoxicity Assay to monitor cytotoxicity in HepG2 cells - 0 hour (AID 1224882); details: CellTox Green fluorescence; series mostly up to 76.8 µM; further: nearly all actives have a fitted effect of over 35% in size
Procedure, shortened: as §6

[15] = A CellTox Green Cytotoxicity Assay to monitor cytotoxicity in HepG2 cells - 32 hour (AID 1224883); details: CellTox Green fluorescence; series mostly up to 76.8 µM; further: nearly all actives have a fitted effect of over 50% in size
Procedure, shortened: as §6

[16] = A CellTox Green Cytotoxicity Assay to monitor cytotoxicity in HEK293 cells - 8 hour (AID 1224884); details: CellTox Green fluorescence; series mostly up to 76.8 µM; further: nearly all actives have a fitted effect of over 35% in size
Procedure, shortened: as §2

[17] = qHTS RealTime-Glo MT Cell Viability Assay in HepG2 cells - 16 hour (AID 1224885); details: RealTime-Glo luminescence; series mostly up to 76.8 µM; further: nearly all actives have a fitted effect of over 50% in size
Procedure, shortened: as §1

[18] = qHTS RealTime-Glo MT Cell Viability Assay in HEK293 cells - 32 hour (AID 1224868); details: RealTime-Glo luminescence; series mostly up to 76.8 µM
Procedure, shortened: as §3

[19] = qHTS RealTime-Glo MT Cell Viability Assay in HepG2 cells - 40 hour (AID 1224870); details: RealTime-Glo luminescence; series mostly up to 76.8 µM; further: nearly all actives have a fitted effect of over 50% in size
Procedure, shortened: as §4
On the % scale 0 is the no-effect control and ±100 the full control effect.

CC(C)=CC(C)(C)C
inactive: outcome [1] | Potency [2] | Potency [3] | Potency [4] | outcome [5] | max response [6] 6.16% | Potency [7] | Potency [8] | outcome [9] | Potency [10] | Potency [11] | outcome [12] | Potency [13] | Potency [14] | Potency [15] | Potency [16] | outcome [17]

OC(CCN1CCCCC1)(c1ccccc1)c1ccccc1
inactive: Potency [18] | outcome [19] | Potency [3] | Potency [4] | outcome [5] | max response [6] -16.7% | Potency [8] | outcome [9] | Potency [10] | Potency [11] | outcome [12] | Potency [13] | Potency [14] | Potency [15] | Potency [16] | outcome [17]

CCCCC/C=C/CC(=O)OC
inactive: Potency [18] | Potency [2] | outcome [19] | Potency [3] | Potency [4] | outcome [5] | max response [6] -0.743% | Potency [7] | Potency [8] | outcome [9] | Potency [10] | Potency [11] | outcome [12] | Potency [13] | Potency [15] | outcome [17]

COc1cc2c3cc1Oc1cc(ccc1O)C[C@@H]1c4c(cc(OC)c(O)c4Oc4ccc(cc4)C[C@@H]3N(C)CC2)CC[N+]1(C)C
inactive: outcome [1] | outcome [19] | Potency [3] | Potency [4] | outcome [5] | max response [6] 3.06% | Potency [7] | Potency [8] | outcome [9] | Potency [10] | Potency [11] | outcome [12] | Potency [13] | Potency [14] | Potency [15] | Potency [16] | outcome [17]

Cc1nc([N+](=O)[O-])cn1-c1ccc([N+](=O)[O-])cc1
inactive: Potency [18] | outcome [19] | Potency [3] | Potency [4] | outcome [5] | max response [6] 4.25% | Potency [7] | Potency [8] | outcome [9] | Potency [10] | Potency [11] | outcome [12] | Potency [13] | Potency [15] | Potency [16] | outcome [17]

CC1=NN(c2ccc(S(=O)(=O)O)cc2)C(=O)C1N=Nc1ccccc1 (stereo unspecified)
inactive: outcome [1] | Potency [2] | Potency [3] | outcome [5] | Potency [7] | Potency [8] | outcome [9] | Potency [10] | Potency [11] | outcome [12] | Potency [13] | Potency [15] | outcome [17]

Cc1nc2ccccc2c(=O)o1
inactive: outcome [1] | Potency [4] | outcome [5] | max response [6] 5.55% | Potency [7] | Potency [8] | outcome [9] | Potency [10] | Potency [11] | outcome [12] | Potency [15] | outcome [17]

COc1ccc(OC)c(NC(=O)CC(C)=O)c1
inactive: Potency [18] | Potency [2] | Potency [3] | Potency [4] | outcome [5] | max response [6] 2.24% | Potency [7] | Potency [8] | outcome [9] | Potency [10] | Potency [11] | outcome [12] | Potency [13] | Potency [14] | Potency [15] | Potency [16] | outcome [17]

CC(C)CCO
inactive: Potency [18] | Potency [2] | outcome [19] | Potency [3] | Potency [4] | max response [6] 3.55% | Potency [7] | Potency [8] | Potency [10] | Potency [11] | outcome [12] | Potency [13] | Potency [14] | Potency [15] | Potency [16]

c1ccc(CNc2ncnc3nc[nH]c23)cc1
inactive: Potency [2] | outcome [19] | Potency [3] | outcome [5] | Potency [7] | Potency [8] | outcome [9] | Potency [10] | Potency [11] | outcome [12] | Potency [13] | Potency [15] | Potency [16] | outcome [17]

CC(=O)OC(C)(C)Cc1ccccc1
inactive: Potency [18] | Potency [2] | outcome [19] | Potency [3] | Potency [4] | outcome [5] | max response [6] 6.53% | Potency [8] | outcome [9] | Potency [10] | Potency [11] | outcome [12] | Potency [13] | Potency [14] | Potency [15] | Potency [16] | outcome [17]

CC(=O)OCC(=O)[C@@]1(O)[C@H](OC(C)=O)C[C@H]2[C@@H]3CCC4=CC(=O)C=C[C@]4(C)[C@@]3(F)[C@@H](O)C[C@@]21C
inactive: Potency [18] | Potency [2] | outcome [19] | Potency [3] | Potency [4] | outcome [5] | max response [6] 3.94% | Potency [7] | Potency [8] | outcome [9] | Potency [10] | Potency [11] | outcome [12] | Potency [13] | Potency [14] | Potency [15] | Potency [16] | outcome [17]

COCC(=O)Nc1c(I)c(C(=O)NCC(O)CO)c(I)c(C(=O)N(C)CC(O)CO)c1I (stereo unspecified)
inactive: outcome [1] | Potency [2] | outcome [19] | Potency [3] | outcome [5] | Potency [7] | Potency [8] | outcome [9] | Potency [10] | Potency [11] | Potency [13] | Potency [15] | Potency [16] | outcome [17]

O=C1OC(=O)c2ccccc21
inactive: outcome [1] | Potency [2] | Potency [3] | Potency [4] | outcome [5] | max response [6] -12.4% | Potency [8] | outcome [9] | Potency [10] | Potency [11] | outcome [12] | Potency [13] | Potency [14] | Potency [15] | Potency [16] | outcome [17]

Cc1cc(O)c2c(c1)C(=O)c1cccc(O)c1C2=O
inactive: Potency [18] | Potency [2] | outcome [19] | Potency [3] | Potency [4] | outcome [5] | max response [6] 3.33% | Potency [7] | Potency [8] | outcome [9] | Potency [10] | Potency [11] | outcome [12] | Potency [13] | Potency [14] | Potency [15] | Potency [16] | outcome [17]
